Screening data as filed in PubChem BioAssay.
TSHR antagonist: antagonists of human thyroid stimulating hormone receptor. P16473. activity change, negative = inhibition, % at 11.5 µM. TSHR-expressing cells, TSH-stimulated cAMP HTRF, 2 h; active compounds read low. hit rate 0.2% among 330,000;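 active = activity change below a set negative limit, meaning inhibition stronger than a set level, cut at about -70% in these data; inconclusive = activity change between two set negative limits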; also: % is scaled to controls: 0 for no effect and ±100 for the full control effect
Target sequence (P16473 whole entry, looked up): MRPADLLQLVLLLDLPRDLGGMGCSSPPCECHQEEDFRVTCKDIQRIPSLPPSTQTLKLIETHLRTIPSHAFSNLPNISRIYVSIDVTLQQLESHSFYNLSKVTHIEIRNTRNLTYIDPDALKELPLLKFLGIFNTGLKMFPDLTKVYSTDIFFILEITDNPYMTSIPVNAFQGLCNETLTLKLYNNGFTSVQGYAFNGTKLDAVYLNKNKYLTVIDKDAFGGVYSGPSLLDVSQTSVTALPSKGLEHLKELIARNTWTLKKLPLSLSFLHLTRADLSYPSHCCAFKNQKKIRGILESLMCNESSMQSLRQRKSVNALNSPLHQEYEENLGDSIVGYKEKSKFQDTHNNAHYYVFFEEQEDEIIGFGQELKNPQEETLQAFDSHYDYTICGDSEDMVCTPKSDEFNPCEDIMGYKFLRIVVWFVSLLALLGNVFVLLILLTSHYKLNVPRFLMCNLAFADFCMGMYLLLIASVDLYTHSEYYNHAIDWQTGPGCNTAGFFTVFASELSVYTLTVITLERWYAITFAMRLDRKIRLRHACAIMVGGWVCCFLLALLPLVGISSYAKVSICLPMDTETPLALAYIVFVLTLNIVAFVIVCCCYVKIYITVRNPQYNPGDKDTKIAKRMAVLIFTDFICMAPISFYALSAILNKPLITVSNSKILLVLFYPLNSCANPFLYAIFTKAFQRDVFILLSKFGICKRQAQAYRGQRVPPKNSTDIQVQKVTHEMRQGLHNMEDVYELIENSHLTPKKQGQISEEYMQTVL
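Antagonism was scored as loss of TSH-driven cAMP in TSHR cells, stimulated with 4nM TSH (EC80) for 2 hours at 37 deg C and detected by homogeneous HTRF competition immunoassay.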
gsp ag: gsp mutant agonism; gsp mutant cells, cAMP HTRF, 30 min; Potency, µM (series often up to 76.9 µM), without a hit: at the top dose activation (cAMP increase), most hits filed as activators; hit rate 0.13% among 340,000; AID 624287; active = well fitted activation curve with a large enough effect; inconclusive = small, poorly fitted or top-dose-only effect, or another doubt; inactive = no such curve, though single readings can be large or run the other way; cell line not stated here;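 also: phosphodiesterase inhibitor Ro 20-1724 added with compounds to block cAMP breakdown; potency is read from the fitted curve at half-maximal effect; nearly all actives have a fitted effect of over 60% in size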
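Cells stably selected in G418 were plated at 2000/well, grown 16-24 hr, then given compounds in DMSO with the PDE inhibitor […] (300 uM solution added) for 30 min at 37C; cAMP was read by HTRF.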
CCT chaperon mod: modulators of cytosolic chaperonin (CCT/TRiC) activity. hit rate 0.3% among 360,000. AID 651819. purified chaperonin ATPase assay, HTRF ADP detection, 30 min. activity change, % (no concentration beside the values), hits read low; in the data active = activity change below about -30%; also: % is scaled to controls: 0 for no effect and ±100 for the full control effect
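TRiC at 40 or 20 nM final (batch-dependent) in 30 mM Tris pH 7.4, 100 mM KCl, 5 mM MgCl2, 1 mM DTT, with compound at single 76 uM and 10 uM ATP, 30 min at 37 deg C. ADP detected by HTRF Transcreener, 665/615 ratio.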
Mm-Cpn inhibitor: inhibitors of Methanococcus maripaludis chaperonin TRiC (MmCpn); Potency, µM (series often up to 76.9 µM), for the others: at the highest dose activity, negative = inhibition, usual class: inhibitors; hit rate 0.031% among 330,000; AID 504842; purified Mm-Cpn ATPase, ADP Transcreener TR-FRET; active = well fitted inhibition curve with a large enough effect; inconclusive = small, poorly fitted or top-dose-only effect; also: potency is read from the fitted curve at half-maximal effect; % is scaled to controls: 0 for no effect and ±100 for the full control effect; nearly all actives have a fitted effect of over 80% in size
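Compound-treated chaperonin, 25 nM final, turns over 10 uM ATP at 37°C for 30 min following a 10 min preincubation; ADP generated competes with ADP-d2 for Eu-cryptate antibody, lowering FRET.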
uPA generation: inhibitors of cell surface uPA generation; Potency, µM (doses to about 38.3 µM), inactives show top-dose activity change, negative = inhibition, most hits filed as inhibitors; cell surface uPA generation assay, qHTS; AID 540303; hit rate 0.31% among 330,000; active = well fitted inhibition curve with a large enough effect; inconclusive = small, poorly fitted or top-dose-only effect; inactive = no such curve, though single readings can be large or run the other way; tested in mouse RAW 264.7 cells; also: potency is read from the fitted curve at half-maximal effect; % is scaled to controls: 0 for no effect and ±100 for the full control effect; nearly all actives have a fitted effect of over 55% in size
gsp antagonist: antagonizes gsp, the McCune-Albright syndrome mutation. gsp-mutant cells, cAMP HTRF, 30 min. Potency, µM (titrated, usually from 76.9 µM), inactives show at the highest dose activity change, negative = inhibition, actives largely listed as inhibitors. hit rate 0.4% among 340,000. AID 624288; calls by dose curve; cell line not stated here;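 also: intracellular cAMP measured with PDE inhibitor Ro 20-1724 present during compound exposure; potency is read from the fitted curve at half-maximal effect; % is scaled to controls: 0 for no effect and ±100 for the full control effect; nearly all actives have a fitted effect of over 65% in size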
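HTRF cAMP measurement after 30 min RT detection following 30 min, 37C compound treatment alongside […] (added as 300 uM solution) in G418-selected cells seeded at 2000/well and grown 16–24 h.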
Active calls of the source: *; [ ] = remark or other dose. Only some compounds are listed: those with a hit (about 1.2% of all), similar ones and a draw of the others.

What do the screens show for `O=C(Nc1cccc(Br)c1)c1ccc(Cl)c(S(=O)(=O)N2CCOCC2)c1`?
TSHR antagonist: -48.5; gsp ag: -11.9%; CCT chaperon mod: 0.0; Mm-Cpn inhibitor: -0.9%; uPA generation: -18.9%; gsp antagonist: 39.8µM*

How did O=C(Nc1ccc(Cl)c(S(=O)(=O)N2CCOCC2)c1)c1ccc(OCC2CCCO2)cc1 (centres undefined) do in these assays?
TSHR antagonist: -87.1*; gsp ag: -31.8%; CCT chaperon mod: 2.2; Mm-Cpn inhibitor: 0.3%; uPA generation: -11.9%; gsp antagonist: 31.6µM*

What do the screens show for `Cc1ccc(C)c(NC(=O)C(Sc2ncnc3ccccc23)c2ccccc2)c1` (centres undefined)?
TSHR antagonist: -0.1; gsp ag: -16.8%; CCT chaperon mod: -0.6; Mm-Cpn inhibitor: 1.5%; uPA generation: 19.5%; gsp antagonist: 7.0%

How did CC1Sc2ccc(S(=O)(=O)N3CCC(C(=O)NCc4ccco4)CC3)cc2NC1=O (centres undefined) do in these assays?
TSHR antagonist: 0.1; gsp ag: -0.5%; CCT chaperon mod: -33.8*; Mm-Cpn inhibitor: 3.1%; uPA generation: -1.6%; gsp antagonist: -3.0%

How did Cc1cc(F)ccc1S(=O)(=O)N(C(=O)c1ccncc1)c1ccc(OC(=O)c2ccncc2)cc1 do in these assays?
TSHR antagonist: -11.7; gsp ag: 3.2%; CCT chaperon mod: -2.7; Mm-Cpn inhibitor: 0.6%; uPA generation: -9.2%; gsp antagonist: -0.4%

What do the screens show for `COc1ccc(CNC(=O)c2cc3c(=O)n4ccccc4nc3n(Cc3cccnc3)c2=N)cc1`?
TSHR antagonist: -7.5; gsp ag: 27.3%; CCT chaperon mod: 0.2; Mm-Cpn inhibitor: -0.8%[15.4 µM]; gsp antagonist: 3.7%

What do the screens show for `Cc1cccc(NC(=O)c2cccc(NC(=O)c3ccccc3)c2)n1`?
TSHR antagonist: -10.2; gsp ag: -14.6%; CCT chaperon mod: 1.4; Mm-Cpn inhibitor: 1.5%; uPA generation: -2.1%; gsp antagonist: -17.3%

Results for CC(=O)NCCNC(=O)c1ccc(Sc2ccccc2)c([N+](=O)[O-])c1 ?
TSHR antagonist: 0.2; gsp ag: 9.4%; CCT chaperon mod: -33.0*; Mm-Cpn inhibitor: 3.7%; uPA generation: 0.1%; gsp antagonist: 4.2%

Results for OC1(c2ccc(OC(F)F)cc2)CSC(=Nc2cccnc2)N1Cc1ccco1 (centres undefined) ?
TSHR antagonist: -38.0; gsp ag: -16.6%; CCT chaperon mod: 0.5; Mm-Cpn inhibitor: -4.4%; uPA generation: -14.8%; gsp antagonist: 31.6µM*

How did CC(=O)c1ccc(N2CCN(C(=O)CCCn3c(=O)[nH]c4ccsc4c3=O)CC2)cc1 do in these assays?
TSHR antagonist: -1.2; gsp ag: -4.2%; CCT chaperon mod: -1.3; Mm-Cpn inhibitor: -0.9%; uPA generation: -5.0%; gsp antagonist: -6.0%

How did CCOC(=O)C1CCCN(CC(=O)Nc2c(F)c(F)c(F)c(F)c2F)C1 (centres undefined) do in these assays?
TSHR antagonist: -0.1; gsp ag: 24.6%; CCT chaperon mod: -3.6; Mm-Cpn inhibitor: 0.4%; uPA generation: 4.0%; gsp antagonist: -3.1%

How did CCOC(=O)c1cc(-c2ccc(OC)cc2)nn1-c1ccc(C(=O)O)cc1 do in these assays?
TSHR antagonist: -8.3; gsp ag: -3.0%; CCT chaperon mod: 1.6; Mm-Cpn inhibitor: -2.9%; uPA generation: 1.8%; gsp antagonist: 35.5µM*

How did NC(=O)CCCn1c(C(=O)c2ccc(Cl)cc2)c2ccc([N+](=O)[O-])cc2[n+]1[O-] do in these assays?
TSHR antagonist: 2.1; gsp ag: -3.3%; CCT chaperon mod: -2.9; Mm-Cpn inhibitor: 0.2%; uPA generation: 1.41µM*; gsp antagonist: -4.8%

Results for CCOC(=O)N1CCN(C(=O)c2ccc(-n3c(=S)[nH]c4ccccc4c3=O)cc2)CC1 ?
TSHR antagonist: -4.4; gsp ag: 5.4%; CCT chaperon mod: -0.9; Mm-Cpn inhibitor: -14.7%; uPA generation: 1.2%; gsp antagonist: inconclusive

How did Cc1ccc(NS(=O)(=O)c2ccc3c(c2)NC(=O)CO3)c(C)c1 do in these assays?
TSHR antagonist: 4.4; gsp ag: -3.6%; CCT chaperon mod: -1.8; Mm-Cpn inhibitor: -0.6%; uPA generation: 3.9%; gsp antagonist: -3.6%

How did COc1ccc(/C=C(/CC(=O)Nc2ccccc2)c2nc3ccccc3s2)cc1 do in these assays?
TSHR antagonist: -2.0; gsp ag: -10.1%; CCT chaperon mod: 0.4; Mm-Cpn inhibitor: -0.2%; uPA generation: 3.7%; gsp antagonist: -10.7%

Results for CCc1ccccc1NC(=O)CN1CCN(C(=O)CNC(=O)c2ccc(-c3ccccc3)cc2)CC1 ?
TSHR antagonist: -10.3; gsp ag: -33.1%; CCT chaperon mod: -2.1; Mm-Cpn inhibitor: -4.0%; uPA generation: 3.16µM*; gsp antagonist: -28.5%

Results for CCOc1ccccc1C1N=C(c2ccc(OC)cc2)CC(c2ccccc2O)N1 (centres undefined) ?
TSHR antagonist: -6.3; gsp ag: 1.6%[15.4 µM]; CCT chaperon mod: -1.8; Mm-Cpn inhibitor: -3.9%; uPA generation: -8.3%; gsp antagonist: -9.3%

How did CC(C)c1ccc(C(=O)OCC(=O)c2c(N)n(C)c(=O)n(C)c2=O)cc1 do in these assays?
TSHR antagonist: 21.8; gsp ag: 1.9%; CCT chaperon mod: -0.8; Mm-Cpn inhibitor: 1.2%; uPA generation: 12.8%; gsp antagonist: -19.7%

Results for COc1cccc(NC(=O)CCc2c(C)nn(-c3ccc(N4CCOCC4)nn3)c2C)c1 ?
TSHR antagonist: -2.5; gsp ag: -13.0%; CCT chaperon mod: -0.3; Mm-Cpn inhibitor: 0.2%; uPA generation: -1.6%; gsp antagonist: -9.3%

How did Cc1ccc(-n2[nH]c(C)c(/C=N/Nc3ccc([N+](=O)[O-])cc3[N+](=O)[O-])c2=O)cc1 do in these assays?
TSHR antagonist: inconclusive; gsp ag: inconclusive; CCT chaperon mod: -3.5; Mm-Cpn inhibitor: -0.7%; uPA generation: -4.5%; gsp antagonist: 31.6µM*

Results for CN(Cc1ccccc1F)c1nc(-c2cccs2)nc2ccccc12 ?
TSHR antagonist: 39.4; gsp ag: 19.4%[15.4 µM]; CCT chaperon mod: -6.3; Mm-Cpn inhibitor: -14.7%; uPA generation: -3.4%; gsp antagonist: 11.2µM*

How did Cc1ccc(CNS(=O)(=O)c2cc(F)ccc2CN2C(=O)c3cccnc3C2=O)o1 do in these assays?
TSHR antagonist: 21.0; gsp ag: inconclusive; CCT chaperon mod: 0.9; Mm-Cpn inhibitor: -1.3%; uPA generation: 3.8%; gsp antagonist: -7.2%

Results for Cc1ccc(S(=O)(=O)Nc2ccc3c(c2)C(=O)N([C@H](C)CO)C[C@H](C)[C@H](CN(C)C(=O)Nc2cccc4ccccc24)OCCCC[C@@H](C)O3)cc1 ?
gsp ag: -21.9%; CCT chaperon mod: -30.9*

How did COc1ccc(-c2cc3nc(-c4ccccc4)cc(N4CCCC(O)C4)n3n2)cc1 (centres undefined) do in these assays?
TSHR antagonist: -1.2; gsp ag: inconclusive; CCT chaperon mod: 0.5; Mm-Cpn inhibitor: 1.4%; uPA generation: 34.1%; gsp antagonist: 35.5µM*

Results for O=C1C(=O)N(CCCN2CCOCC2)C(c2ccc(F)cc2)/C1=C(\O)c1ccc2c(c1)OCCO2 (centres undefined) ?
TSHR antagonist: 37.5; gsp ag: 31.6µM*; CCT chaperon mod: -0.4; Mm-Cpn inhibitor: -2.1%; uPA generation: 2.4%; gsp antagonist: 39.4%

What do the screens show for `CC(Sc1cnccn1)C(=O)O` (centres undefined)?
TSHR antagonist: -3.9; gsp ag: 0.6%[15.4 µM]; CCT chaperon mod: 0.2; Mm-Cpn inhibitor: 2.2%; uPA generation: 6.0%; gsp antagonist: 20.0%
